Data on 40 compounds can be found in PubChem BioAssay (NCI).

Molecules are shown by their SMILES. About 83,000 compounds went through this panel and 20% of them were active in at least one assay; those are over-represented in the sample as a whole.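 The endpoint reported here, percent growth, reads 100 for growth as untreated, 0 for no net growth and -100 for all cells dead.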 Active and inactive are the calls of the source.

The test deals with SK-MEL-5 melanoma. The test is described as follows: NCI-60 one-dose screen, 48 h (100 = growth as untreated, 0 = no growth, -100 = all killed). The following applies: 10 µM unless noted. As to the method: Growth inhibition of the SK-MEL-5 human tumor cell line is measured as a screen for anti-cancer activity. Cells are grown in 96 well plates and exposed to the test compound for 48 hours. Compounds are tested at a single concentration, which is 10^-5 M for most compounds. The reported endpoint is percent growth (GI% or GIPRCNT), where numbers from 0 - 100% represent growth inhibition, and numbers from -100% - 0 represent cell death. For example, a value of 40 represents 60% growth inhibition. A value of 0 means no net growth occurred over the course of the experiment. A value of -40 indicates 40% of cells at the beginning of the experiment died by the end of the experiment. A value of -100 means all cells are dead at the end of the experiment.
NCI-60 Human Tumor Cell Lines Screen was performed using the standard one-dose NCI protocol, which is described in more detail at https://dtp.cancer.gov/discovery_development/nci-60/default.htm.
Compounds with GIPRCNT values below 10 were considered active. Activity score was based on GIPRCNT using the following formula: […]
Score is 0 for GIPRCNT values of 100 or above, 50 for GIPRCNT values of 0, and 100 for GIPRCNT values of -100.
Turning to `Cc1cn(-c2cc(NC(=O)c3cncc(C#Cc4cnc5ccc(O[C@H]6CCOC6)nn45)c3)cc(C(F)(F)F)c2)cn1`, the growth was 70.6% (inactive).
As to `CCOC(=O)c1c(NCC(=O)Nc2cccc([N+](=O)[O-])c2)sc2c1CCCC2`, the growth was -98.4% (active).
On to `Cc1cc(-c2ccc3nc(N)sc3c2)nc2ccc3[nH]ncc3c12`, for which the growth is 26.3% (inactive).
For the compound `CS(=O)c1nccc(-c2c(-c3ccc(F)c(OCc4ccc(F)cc4)c3)nc3sccn23)n1` (stereo not given), the growth was 100% (inactive).
Regarding `CS(=O)c1nccc(-c2c(-c3ccc(F)c(OCCc4ccccc4)c3)nc3sccn23)n1` (stereo not given), the growth is 100% (inactive).
`CCN1C(=O)N(CC)C2SC(N/N=C/c3ccc(F)cc3)=NC21` (stereo not given): the growth was 15.3% (inactive).
With `COc1cc(CNC(=O)/C=C/c2ccccc2)ccc1OCC(=O)NO`, the growth is 100% (inactive).
For `CS(=O)(=O)c1nccc(-c2c(-c3ccc(F)c(OCc4ccccc4)c3)nc3sccn23)n1`, the growth was 96.2% (inactive).
Take `COc1cc([C@H]2OC[C@H]3[C@@H]2CO[C@@H]3c2ccc(O)c(OC)c2)ccc1O`: the growth is 57.3% (inactive).
Take `O=C1[C@H]2Cc3c([nH]c4ccccc34)[C@H](c3ccc(Cl)cc3)N2C(=O)CN1C1CCN(Cc2c(Cl)cccc2Cl)CC1`: the growth was 66.3% (inactive).
With `N/C(=N\OC(=O)CSc1nc2ccccc2s1)c1ccc2ccccc2c1`, the growth was 101% (inactive).
As to `Oc1ccc(-c2nnc(SCc3ccc(O)c4ncccc34)n2-c2ccccc2)cc1`, the growth was -44.6% (active).
Consider `CC1=C2C(=C[C@@](C)(COS(N)(=O)=O)[C@@H]2O)C(=O)[C@](C)(O)C12CC2`, for which the growth is 89.5% (inactive).
As to `O=C1Nc2ccc(Br)cc2/C1=N\c1nnc(-c2ccc(Cl)cc2)o1`, the growth is 77.2% (inactive).
With `Cc1cc(=O)n2nc(-c3c[nH]c4ccccc34)sc2n1`, the growth was 98.5% (inactive).
To `CCCCCCNC(=O)Oc1ccc(/C(=C(/C)c2ccc(OC)cc2)c2ccc(OCCN3CCCC3)cc2)cc1` belongs 53.7% (inactive).
Regarding `COc1ccc(-c2cc(-c3cccc4ccccc34)n3c(n2)nc2ccccc23)cc1`, the growth was 30.4% (inactive).
With `Cc1ccc(/C=C/c2nn3c(-c4ccco4)nnc3s2)cc1`, the growth is 98.4% (inactive).
Turning to `CCN1C(=O)N(CC)C2SC(N/N=C/c3cccs3)=NC21` (stereo not given), the growth was -5.21% (active).
In the case of `N/C(=N\c1nc2ccc([N+](=O)[O-])cc2s1)C(Cl)(Cl)Cl` it was 83.8% (inactive); in that of `COc1cc2c3c(n(CCCNC4CCCCC4)c(=O)c2cc1OC)-c1cc2c(cc1C3=O)OCO2`, 97.2% (inactive).
For the compound `COc1cc2c3c(n(CCCNC4CCC4)c(=O)c2cc1OC)-c1cc2c(cc1C3=O)OCO2`, the growth was 76.8% (inactive).
On to `O=C1Nc2cc(OC(F)(F)F)ccc2Oc2ccc(-c3ccnc(N4CCNCC4)c3)cc21`, for which the growth was -85.3% (active).
Take `O=C1Nc2ccc(Cl)cc2/C1=C/c1ccc(OCc2ccc(F)cc2)cc1`: the growth is 105% (inactive).
Take `O=c1[nH]c(CNc2ccc(NCc3c(-c4ccccc4)no[n+]3[O-])cc2)nc2c1cnn2-c1ccccc1`: the growth is 39% (inactive).
Consider `Cc1ccc(NC(=O)c2ccc(CN3CCN(C)CC3)c(C(F)(F)F)c2)cc1Oc1ccc(-c2[nH]nc3ncnc(N)c23)cc1`, for which the growth is 73% (inactive).
To `COc1ccc(-c2no[n+]([O-])c2Nc2ccccc2Br)cc1` belongs 93.5% (inactive); to `N#C/C(=C\c1ccc(N2CCCCC2)cc1)C(=O)Nc1sc2c(c1C#N)CCC2`, 98.7% (inactive); to `COc1ccc2c(C3=C(c4c[nH]c5ccccc45)C(=O)N(O)C3=O)coc2c1`, 94.5% (inactive).
Regarding `Oc1ccccc1-c1nnc(SCc2ccc(O)c3ncccc23)o1`, the growth is -4.08% (active).
Regarding `O=S(=O)(Nc1ccc2c(c1)OC(F)(F)O2)c1ccc(-c2cnc(C3CC3)o2)cc1`, the growth is 38% (inactive).
In the case of `CCCCCCNC(=O)Oc1ccc(/C(=C(\C)c2ccc(Cl)cc2)c2ccc(OCCN(C)C)cc2)cc1` it was 47.9% (inactive); in that of `COC[C@]12CC[C@@H](C)[C@H](C)[C@H]1C1=CC[C@@H]3[C@@]4(C)CCCNC(C)(C)[C@@H]4CC[C@@]3(C)[C@]1(C)CC2`, 35.6% (inactive); in that of `CNC(=O)c1cc(Oc2ccc3nc(NC(=O)c4cccc(C(F)(F)F)c4)sc3c2)ccn1`, 101% (inactive).
Turning to `COc1ccc(N2CCN(C(=O)CSc3ccc(-c4nc5cc(C)c(C)cc5[nH]4)cn3)CC2)cc1`, the growth was 3.13% (active).
For the compound `CCn1c2ccc(/C=N/NS(=O)(=O)CCN(C)C)cc2c2cc(/C=N/NS(=O)(=O)CCN(C)C)ccc21`, the growth is -96.7% (active).
For `COC1=C(c2ccccc2)C(=O)C(OC)=C(c2ccccc2)C1=O`, the growth was 103% (inactive).
To `Cc1cc(O)c2c(c1)C(=O)C(c1c(C)cc3c(c1O)C(=O)C=CC3=O)=CC2=O` belongs 102% (inactive).
`C=CCn1c(SCC(=O)c2ccc(OC)cc2)nnc1-c1ccc(OC)cc1`: the growth was -20% (active).
Turning to `COc1ccc(/C=N/Nc2nc(Nc3ccccc3)nc(Nc3ccc(S(N)(=O)=O)cc3)n2)cc1`, the growth was 74.6% (inactive).
